Data as given in paper PMC5540273 (PLoS ONE, 2017).

Tests used:
Settings in all cases: concentration: 1 μM, replicates: in singlicate; n = 1
SNARK = test system: T1, SNARK
T1 construct: gene NUAK2

SNRK = test system: SNRK
SRC = test system: SRC
SRMS = test system: SRMS
SRPK1 = test system: SRPK1
SRPK2 = test system: SRPK2
SRPK3 = test system: SRPK3
STK16 = test system: STK16
STK33 = test system: STK33
STK35 = test system: STK35
STK36 = test system: STK36
STK39 = test system: STK39
SYK = test system: SYK
SgK110 = test system: SgK110
TAK1 = test system: T2, TAK1
T2 construct: gene MAP3K7

TAOK1 = test system: TAOK1
TAOK2 = test system: TAOK2
TAOK3 = test system: TAOK3
TBK1 = test system: TBK1
TEC = test system: TEC
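Note: KINOMEscan kinase panel screen.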

Structure (SMILES)	%Inh (SNARK) [%]	%Inh (SNRK) [%]	%Inh (SRC) [%]	%Inh (SRMS) [%]	%Inh (SRPK1) [%]	%Inh (SRPK2) [%]	%Inh (SRPK3) [%]	%Inh (STK16) [%]	%Inh (STK33) [%]	%Inh (STK35) [%]	%Inh (STK36) [%]	%Inh (STK39) [%]	%Inh (SYK) [%]	%Inh (SgK110) [%]	%Inh (TAK1) [%]	%Inh (TAOK1) [%]	%Inh (TAOK2) [%]	%Inh (TAOK3) [%]	%Inh (TBK1) [%]	%Inh (TEC) [%]
CN(c1ccc(NC(=O)N2CCN(CCCN3CCOCC3)CC2)cc1)c1ccnc(Nc2ccc(CS(C)(=O)=O)cc2)n1.Cl [GW830899]	0	0	10	0	56	9	46	74	0	88	5	0	15	0	0	0	0	0	53	0
CC(C)(C)c1ccc(C(=O)Nc2cn3cc(-n4ccnc4)ccc3n2)cc1	79	16	0	0	0	0	0	19	0	0	10	0	0	15	9	0	0	0	24	0
c1ccc(Oc2ccc(Nc3ccnc4cc(-c5ccc(CN6CCCCC6)o5)ccc34)cc2)nc1 [GW567143]	9	0	37	94.2	0	0	20	0	99.9	59	0	0	0	0	0	0	0	0	0	41
Nc1cccc(-c2ccc3c(N)n[nH]c3c2)c1 [GSK2193613]	22	0	0	3	54	16	0	15	0	0	0	0	22	0	0	69	4	29	0	0
Cc1ccc(O)cc1Nc1ccnc2ccc(C(C)(C)C)cc12 [GW856805]	19	34	99.9	19	24	8	9	43	11	0	0	43	24	0	57	35	13	28	27	31
Cc1nn2c(=O)cc(N3CCO[C@H](C)C3)nc2n1Cc1cccc(Cl)c1Cl [GSK2373693]	0	0	19	0	40	0	0	59	0	1	0	5	19	0	0	0	0	3	0	2
O=C(O)C(F)(F)F.O=c1[nH]ccc2nc(N[C@@H]3CCNC3)nc(Nc3ccc4c(c3)S(=O)(=O)CC4)c12 [GSK2181306]	99	25	48	0	92.1	0	88	96.9	100	90.6	20	84	87	10	99.3	90.3	60	94.9	68	0
O=C(Nc1n[nH]c2nc(-c3cccc(O)c3)ccc12)C1CC1 [SB-711805]	0	7	0	15	45	0	32	83	0	0	14	4	40	0	15	88	12	34	23	0
